Bioassay records from PubChem BioAssay.
Most compounds without a hit are left out; they make up all but 9.4% or so of the library.
Rab9 prom act: activators of Rab9 promoter; Huh7 Rab9 promoter-luciferase reporter, luminescence, 24 h; Potency, µM (top dose mostly 9.22 µM), without a hit: top-dose activation, negative = inhibition, hits mostly activators; 320,000 tested, 2.8% active; also: % of control where 0% means no effect; nearly all actives have a fitted effect of over 60% in size
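Measured in stably transfected Huh7 cells bearing a Rab9 promoter–luciferase construct: 24 h compound treatment at 37 °C, followed by luminescence detection.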
FLuc counter: firefly luciferase modulation, counter-screen for miR-21 project | P08659 | 360,000 tested, 6.9% active | AID 588342 | purified FLuc, Km substrates, luminescence inhibition | Potency, µM (doses to about 57.5 µM), for inactives: at the highest dose activity change, negative = inhibition, hits mostly inhibitors;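 also: plate controls were vehicle for no effect and reference inhibitor for full effect; nearly all actives have a fitted effect of over 55% in size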
Target sequence (P08659 whole entry, looked up): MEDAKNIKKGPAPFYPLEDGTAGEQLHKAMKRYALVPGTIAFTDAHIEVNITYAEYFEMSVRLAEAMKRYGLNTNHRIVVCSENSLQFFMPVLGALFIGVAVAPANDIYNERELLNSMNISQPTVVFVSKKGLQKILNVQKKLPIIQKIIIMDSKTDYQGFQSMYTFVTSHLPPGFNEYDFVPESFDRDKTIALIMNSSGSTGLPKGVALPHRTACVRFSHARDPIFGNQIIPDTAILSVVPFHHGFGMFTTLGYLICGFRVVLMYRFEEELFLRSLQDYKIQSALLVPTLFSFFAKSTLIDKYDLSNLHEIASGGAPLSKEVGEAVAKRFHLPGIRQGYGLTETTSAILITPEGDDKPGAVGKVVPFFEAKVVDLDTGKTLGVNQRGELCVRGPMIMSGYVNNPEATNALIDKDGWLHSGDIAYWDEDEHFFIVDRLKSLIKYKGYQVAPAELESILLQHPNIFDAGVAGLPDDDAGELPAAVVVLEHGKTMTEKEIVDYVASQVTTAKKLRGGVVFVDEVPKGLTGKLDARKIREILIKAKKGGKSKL
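Purified P. pyralis luciferase (10nM final) with 10uM D-luciferin and 10uM ATP (Km levels) in 50mM Tris acetate pH 7.5, 10mM Mg acetate, 0.01% Tween-20, 0.05% BSA; qHTS 6-point titration, ~60 µM downward; luminescence read.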
NPC1 promoter act: NPC1 promoter activation | Huh7 NPC1 promoter luciferase reporter, 24 h | Potency, µM (doses to about 9.22 µM), for inactives: at the highest dose activation, actives largely listed as activators | 320,000 tested, 2.4% active | AID 485313; also: % of control where 0% means no effect; nearly all actives have a fitted effect of over 60% in size
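Cells: Huh7 expressing luciferase under the NPC1 promoter, 1500/well. Seeded 2 h, compound added, incubated 24 h at 37 °C. Luciferase reagent, 10 min ambient, then luminescence.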
ELG1 DNA repair: blocks ELG1-dependent DNA repair in HEK293T cells | HEK293T ELG1-luciferase reporter, luminescence, 16 h; DNA damage induced by 5-fluorouridine | Potency, µM (top dose mostly 46.1 µM), inactives show at the highest dose activity change, negative = inhibition, actives largely listed as inhibitors | 330,000 tested, 2.3% active | AID 504467; also: % is scaled to controls: 0 for no effect and ±100 for the full control effect; nearly all actives have a fitted effect of over 55% in size
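Quantitative HTS, concentration-response format. 2,000 cells/well co-treated with 5-fluorouridine and compound, 16 hr in 5% CO2 at 37 °C; ONE-Glo luminescence read after 30 min.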
SMN2 splice enh: SMN2 splice variant enhancement; HEK293 SMN2-luciferase splicing reporter, luminescence, 30-36 h; 210,000 tested, 2.8% active; Potency, µM (top dose mostly 46.1 µM), inactives show top-dose activity change, positive = activation, usual class: activators; also: % of control where 0% means no effect; nearly all actives have a fitted effect of over 55% in size
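HEK293 cells carry an SMN2 minigene-luciferase reporter in which exon 7 inclusion puts luciferase in frame. Cells were seeded at 2000 cells/well, attached for 10-12 hours, then exposed to compounds for 30-36 hours at 37C before ONE-Glo luminescence.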
ELG1 genotoxic: inducers of genotoxicity in HEK293T ELG1-luciferase cells; HEK293T ELG1-luciferase reporter, luminescence, 16 h; Potency, µM (highest dose often 46 µM), for inactives: at the highest dose activity change, positive = activation, usual class: activators; 330,000 tested, 1.3% active; AID 504466; also: % of control where 0% means no effect; nearly all actives have a fitted effect of over 60% in size
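HEK293T cells expressing luciferase-tagged ELG1 were exposed to compound or DMSO vehicle for 16 hr at 37 °C and 5% CO2. Luciferase activity was then measured with ONE-Glo after 30 min at room temperature.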
Starred values were filed as active, the others as inactive; ? = inconclusive; nt = no result shown; [ ] = another dose, or the depositor's remark. Calls follow the shape of the dose curve; as a rule, active = well fitted curve in the direction sought with a large enough effect; inconclusive = small, poorly fitted or top-dose-only effect, or another doubt; inactive = no such curve, though single readings can be large; an effect the other way counts as inactive or inconclusive. Potency is read from the fitted curve at half-maximal effect.

SMILES	Rab9 prom act	FLuc counter	NPC1 promoter act	ELG1 DNA repair	SMN2 splice enh	ELG1 genotoxic
CCN1CCc2c(sc(NC(=O)c3cc4ccccc4cc3OC)c2C(N)=O)C1	4%	9.5µM*	-5%	1%	nt	10%
CC(C)NC(=O)N1CCC2(CC1)CCN(C(=O)c1ccncc1)CC2	nt	nt	nt	nt	-4%	nt
Fc1ccc(SCCc2ccccn2)cc1	?	17µM*	22%	?	nt	?
Cc1ccc(-n2nc3ccc(N)cc3n2)cc1Cl	?	0.67µM*	?	?	nt	?
COc1ccc(/C=N/Nc2nnc(Cc3ccccc3)c(=O)[nH]2)cc1OC	26%	1.7µM*	?	?	nt	14%
COc1ccc(Nc2nc(N)c3cc(OC)c(OC)cc3n2)cc1	nt	15µM*	nt	nt	11%	nt
O=C(CN1CCCc2ccccc21)N/N=C/c1ccccc1	0%	-15%	-6%	?	-3%	2%
NNc1nc(-c2ccccc2Cl)nc2sc3c(c12)CCCC3	?	0.95µM*	?	?	nt	?
O=C(Nc1ccc(N2CCOCC2)cc1N1CCOCC1)c1cccs1	-1%	-13%	2%	-5%	3%	0%
COc1ccc(C)cc1NS(=O)(=O)c1ccc2c3c(cccc13)C(=O)N2	nt	-7%	nt	nt	-45%	nt
CN(C)CCC(=O)c1ccc2c(c1)OCO2	-3%	1%	2%	-11%	-10%	1%
CC1(N)CCC(C(C)(C)N)CC1 (configuration not stated)	nt	nt	nt	nt	0%	nt
CC(C)(C)c1ccc(SCCc2ccccn2)cc1	3.2µM*	3.8µM*	2.2µM*	?	nt	?
CCC(C)NC(=O)CCc1c(C)nc2cc(-c3ccc(OC)cc3OC)nn2c1C (configuration not stated)	nt	-1%	nt	nt	5%	nt
CCCCCCCCCCCCCCC[C@H](O)[C@@H](N)CO	nt	nt	nt	nt	-4%	nt
Cc1ccccc1CNC(=O)C(=O)NCC(c1cccs1)S(=O)(=O)c1ccc(Cl)cc1 (configuration not stated)	nt	1%	nt	nt	nt	nt
Cc1nn(-c2ccccc2)c(-n2cccc2)c1C(=O)N1CCN(c2ccccc2)CC1	nt	2%	nt	nt	-7%	nt
O=C(NCCSCc1c(F)cccc1Cl)c1ccc(CN2CCOCC2)cc1	2.5µM*	-10%	12%	?	-17%	-1%
CCn1c(SCC(=O)Nc2ccc(N3CCOCC3)cc2)nnc1-c1ccc(OC)cc1	-3%	15µM*	-2%	-23%	-12%	-6%
COc1ccc(C2CC(=O)c3cc(-c4nc(-c5cccc(Cl)c5)cs4)c(=O)[nH]c3C2)cc1OC (configuration not stated)	nt	8%	nt	nt	2%	nt
COc1nc(N)nc2c1ncn2[C@@H]1C[C@H](O)[C@@H](CO)O1	nt	nt	nt	nt	-5%[9.22 µM]	nt
COc1ccc(-c2nc(CSCC(=O)NCc3ccco3)c(C)o2)cc1	-7%	17µM*	1%	18%	-41%	-2%
COc1ccc(/C=C/C(=O)Nc2cc(=O)n(C)c(=O)n2C)cc1	-1%	9.5µM*	1%	?	7%	13%
COc1ccccc1NC(=O)Cn1c(=O)n(CC2CCC(C(=O)NCCc3ccccc3)CC2)c(=O)c2ccccc21 (configuration not stated)	nt	0%	nt	nt	-11%	nt
CC(=O)c1c(C)[nH]c(C(=O)CSc2nc3ccc(C)cc3[nH]2)c1C	-1%	-2%	-1%	12µM*	-55%	-11%
SMILES	Rab9 prom act	FLuc counter	NPC1 promoter act	ELG1 DNA repair	SMN2 splice enh	ELG1 genotoxic
O=C(N/N=C/c1cccnc1)c1ccccc1Cl	25%	11µM*	24%	?	nt	15%
CCN(CC)c1ccc(/C=N/N2C(=O)c3ccccc3C2=O)cc1	-2%	4.3µM*	0%	21%	-15%	0%
COc1cccc(C(=O)Nc2ccc3nc(SCC(=O)N4CCOCC4)sc3c2)c1	nt	15µM*	nt	nt	nt	nt
CC1=C(C(=O)Nc2cc(Cl)ccc2C)C2(CCCCC2)OC1=O	nt	-2%	nt	nt	5%	nt
COc1ccc(CN2CCN(C(=O)c3cccs3)CC2)cc1Br	5%	-2%	-2%	?	-9%	-2%
Cc1cccc(OCC(=O)Nc2cccc(-c3nnc(-c4ccccc4)o3)c2)c1C	20%	2%	?	-6%	10µM*	5%
O=C(N/N=C/c1ccc(O)cc1)Nc1cccc2nsnc12	28%	12µM*	11%	?	nt	1%
CCN(C(=O)COC(=O)c1cc(OC)ccc1Br)C1CCS(=O)(=O)C1 (configuration not stated)	nt	nt	nt	3%	nt	1%
COc1ccc(-c2nc3ccccc3[nH]2)cc1	0.63µM*	0.67µM*	0.5µM*	?	2.5µM*	0.52µM*
Cc1cc(C)n(-c2nc3c(c(=O)[nH]c(=O)n3C)n2Cc2ccccc2)n1	4%	-1%	0%	?	-6%	3%
O=C(NCC1CCCCC1)c1cc2ccccc2cc1O	27%	12µM*	?	?	nt	0%
Cc1nc2cc(NC(=O)c3ccco3)ccc2n1C	0.32µM*	8.5µM*	0.5µM*	?	nt	2.3µM*
CCOC(=O)N1CCc2c(sc3c2c(=O)n(Cc2ccccc2)c(=O)n3CC(=O)Nc2ccc(F)cc2)C1	nt	-2%	nt	nt	8%	nt
CCOc1cc(/C=N/NC(=O)c2nn(C)cc2Br)ccc1OCc1ccccc1Cl	-1%	?	-1%	?	-16%	-14%
Cc1ccc(C(=O)O)cc1NC(=S)NC(=O)c1ccc(-c2ccc(Cl)cc2)o1	-2%	?	-1%	-7%	nt	2%
Cc1ncc(COP(=O)(O)O)c(C)c1O	nt	nt	nt	nt	-1%[9.22 µM]	nt
COc1cc([N+](=O)[O-])ccc1NC(=O)N1CCC2(CC1)Nc1ccccc1-n1cccc12	nt	-12%	nt	nt	nt	nt
COc1cc(-c2nnc(-c3ccccc3)o2)cc(OC)c1OC	-1%	-20%	-2%	23µM*	16%	-2%
CCN1CC2=C(OC(N)=C(C#N)C2c2cccs2)/C(=C/c2cccs2)C1 (configuration not stated)	-4%	-1%	0%	16µM*	2%	-30%
c1ccc2c(CCNc3ncnc4nc[nH]c34)cccc2c1	-3%	?	-1%	23µM*	-62%	-12%
CS(=O)(=O)c1ccc2nc(NC(=O)c3ccco3)sc2c1	1.6µM*	4.8µM*	2.8µM*	?	7.9µM*	?
COc1ccc(Nc2nc(C)nc3c2nnn3Cc2ccccc2)cc1OC	0%	0%	0%	9.2µM*	-78%	-2%
[N-]=[N+]=Nc1ccc(C(=O)CSC[C@H](NC(=O)CC[C@H](N)C(=O)O)C(=O)NCC(=O)O)cc1	-6%[46.1 µM]	nt	18%[46.1 µM]	nt	5%	nt
CCOC(=O)c1sc(NC(=O)c2ccccc2OC)nc1C	28%	0.43µM*	1%	?	2.5µM*	1.8µM*
Cc1ccc(C)c(Cn2cnc3ccccc3c2=O)c1	nt	-5%	nt	nt	-8%	nt
COc1ccc(-c2cc3nc4n(c(=O)c3s2)CCC4)cc1	0.5µM*	0.6µM*	0.45µM*	?	0.63µM*	0.13µM*
